The test system of the test is VDR:RXRa (NR concentration 270 nM, RXRa partner concentration 90 nM). Nature of the test: PBM binding z-score (relative to random genomic background probes); higher = stronger binding; sequences stand for … in GC…GCGATTGACAGCGTAGAATGAAGG
The protocol:
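Protein-binding microarray (Agilent 4x180K custom design, double-stranded 60-nt probes: 5' GC cap, 34-nt variable region, 24-nt constant primer region; full probe sequence given). Purified or IVT nuclear receptor:RXRα heterodimers (3:1 NR:RXRα, mostly 270:90 nM) or homodimers were incubated for 1 h in PBS with 2% milk and no ligand, then detected with Alexa488 antibodies. Fluorescence from o1-orientation probes (~5 replicates averaged) was converted to z-scores against 500 random hg19 background probes. Variable regions are seed direct-repeat (DR0–DR5) sites, all their single-nucleotide variants and half-site ablations.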
As for ATATGTAGGTTATCGGGTCATACAGTTTGCGCAT, the PBM binding z-score turned out to be 5.13.

Regarding AGAATGAGATTACCAAAGATCAGGGAAACGCTTG, the PBM binding z-score was -0.0977.

In turn, GATACAGGGTCAGCTACAGGCCAGAGTATGGAAA gave a PBM binding z-score of 2.55.

In the case of CGTCCAAGGTCACAGAGGTCAGTGAATGCCGAGT, the PBM binding z-score was 7.74.

CGTCCAAGGTCATTGGAGGTCAGTGAAGACAGAT returned a PBM binding z-score of 7.03.

ATCGAAAGGTCGACGAGGTGAGTAAACACCGTTT registered a PBM binding z-score of 5.22.

On to CGAACTAGGTCATCCAGGTCAGTGAATACATTGA, for which the PBM binding z-score stood at 6.41.

In the case of AATAAAGGGTCATCGTAGGCCAGAGTACGCACAG, the PBM binding z-score is 5.33.

Sequence CGTCAAAGTTCAACTAAGGTTACGTAAAGCACGC gave a PBM binding z-score of 6.11.

Sequence CCTACTGGGCCAAAAAGTTCATTGATGCCGATAA had a PBM binding z-score of 3.68.

In turn, TGTCAAAGTTCAAAGGTGACGTAAGTATCCACAC had a PBM binding z-score of 5.65.

Sequence AGAATGAGGTTACTAAAGATCAGGGAAACGCTTG gave a PBM binding z-score of 0.79.

CGTCAAAGGTCAGCAGGTCAGTGAAAGCGACGTG came in with a PBM binding z-score of 5.16.

Regarding TACCCTAGGTCATTCAGGGGCCAGTATAGAAAGC, the PBM binding z-score is 3.44.

The sequence TGTCAAAGGTCAAAGGTAACGTAAGTATCCACAC yielded a PBM binding z-score of 6.2.

Take GATATAGGGTCAGCTAGAGGCCAGAGTATGGAAA: the PBM binding z-score is 3.42.

CCTACTGGGTCACGAAAGGTCATTGATTCAGTGA displayed a PBM binding z-score of 6.48.

Sequence CTCGAAAGGTCATGCTCAGGTGAGTATACCAAAC returned a PBM binding z-score of 5.69.

CCGAGAAGGTTACGAGGGGGCATTCAGTGCGAAT: the PBM binding z-score worked out at 6.24.

The sequence CCTAGTGGGCCAAGGTCATTGATCAGTCAAAGCA came in with a PBM binding z-score of 3.33.

CGAACAAGGTCATCCAGGACAGTGAATACATTGA showed a PBM binding z-score of 6.39.

Take CGTCAAAGGTCAACTAAGGTAACGTAAAGCACGC: the PBM binding z-score was found to be 6.2.

TCTAGTTGGTCACGGAGGGCACACACGACGGGTA returned a PBM binding z-score of 3.62.

Regarding CCTAGTTGTTCAGGAGGTCACACACCGGATATGA, the PBM binding z-score is 3.9.

Turning to TATACAGGGTCAAAGGCCAAAGTACGAATGTCGA, the PBM binding z-score was found to be 5.31.

As to GCTTACAGGTCAAAGGTTATAGCATGAATAGAAT, the PBM binding z-score came out at 5.51.

TCTAGTTGGTCACGGAGGTCCCACACGACGGGTA returned a PBM binding z-score of 1.19.

TCGAGTAGGTCACGGGGGCATTCAGGGATGAAGA came in with a PBM binding z-score of 5.82.

TCTCGGAGGACACCAAAGGTCAGAGCTCGACATC returned a PBM binding z-score of 3.38.

Sequence CAAACTAGGTCACTAAAGGTCAAAGTCGAATGAC gave a PBM binding z-score of 6.48.

As for TAGCCTAGTTCATTCAGGGGCCAGTATAGAAAGC, the PBM binding z-score turned out to be 2.

TGTCAAAGTTCAAAGGTTACGTAAGTATCCACAC came in with a PBM binding z-score of 6.4.

On to TAGCCTAGGTCACATCGGGCCAGTATACGCTATA, for which the PBM binding z-score was determined as 2.43.

Turning to ATATGTAGGTTGGGGTCATTCAGAAAGTAGGGAA, the PBM binding z-score worked out at 6.03.

With CCTTACGGGTCCCTCCAGGTTATAGCATCGGAGT, the PBM binding z-score stood at 0.0642.

ATCGAAAGGTCAAAGGTGAGTATACCCACCCGAA registered a PBM binding z-score of 6.2.

AAAACAGGGTCATCGTAGGCCAGAGTACGCACAG displayed a PBM binding z-score of 5.38.

For CCTTACGGGTCAAGGTTATAGCCCGGGTGGTACG, the PBM binding z-score was 3.31.

TAGCCTAGGGCATTCAGGGGCCAGTATAGAAAGC had a PBM binding z-score of -0.213.

As to TGTCAATGTTCAAAGGTAACGTAAGTATCCACAC, the PBM binding z-score is 0.373.

(Values after the supplement of paper PMC6555819.)
